TRHR PAM: qHTS for Small Molecule Agonists and Allosteric Enhancers of Human TRH Receptor: Primary Screen for Enhancers; Thyrotropin-releasing hormone receptor (Homo sapiens), P34981; TRHR cells, fluo-8 calcium fluorescence, EC20 TRH enhancement; enhancement, % at 2 µM; 360,000 compounds, 0.66% hits; AID 493056, 2011; in the data active means enhancement above about 30%
Target sequence (P34981 whole entry, looked up): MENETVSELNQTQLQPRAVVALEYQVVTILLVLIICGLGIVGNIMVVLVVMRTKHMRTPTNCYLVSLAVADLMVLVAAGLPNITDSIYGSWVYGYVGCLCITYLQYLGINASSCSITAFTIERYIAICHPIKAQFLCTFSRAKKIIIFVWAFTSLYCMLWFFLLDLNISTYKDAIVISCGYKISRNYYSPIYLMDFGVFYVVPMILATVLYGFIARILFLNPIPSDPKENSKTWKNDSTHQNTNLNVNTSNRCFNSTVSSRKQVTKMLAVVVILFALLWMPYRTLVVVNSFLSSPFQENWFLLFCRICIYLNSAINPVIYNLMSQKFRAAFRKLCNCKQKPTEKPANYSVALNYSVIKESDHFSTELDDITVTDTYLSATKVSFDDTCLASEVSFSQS
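TRHR-expressing cells loaded with fluo-8 calcium dye were read kinetically (ex 480/em 530) during compound addition, then stimulated with an EC20 of TRH (10 nM final). Enhancement of the Gq-mediated intracellular calcium response was scored.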
D1 antag: Antagonist of Human D 1 Dopamine Receptor: qHTS | D(1A) dopamine receptor (Homo sapiens), P21728 | activity change, negative = inhibition, % at 10 µM | HEK293 TREx D1 cells, calcium flux, dopamine EC80; active compounds read low | 360,000 compounds, 3.2% hits; in the data active means activity change below about -30%
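Inducible Hek293 Trex D1 cells (tetracycline, overnight, 30 C). Calcium dye 30–90 min RT. Antagonist mode: EC80 dopamine added after 180 s compound read.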
TRHR ag: qHTS for Small Molecule Agonists and Allosteric Enhancers of Human TRH Receptor: Primary Screen for Agonists; activation, % at 2 µM; TRHR cells, calcium flux fluo-8, FDSS agonist mode; 360,000 compounds, 0.18% hits; Thyrotropin-releasing hormone receptor (Homo sapiens), P34981
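TRHR-expressing cells, plated overnight in medium with 10% serum, were loaded with fluo-8 calcium dye at room temperature. After a 10 s baseline, library compound was pin-added and calcium release was recorded kinetically (ex 480/em 530) as agonist response.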
D1 ag: Allosteric Agonists of the Human D1 Dopamine Receptor: qHTS; D(1A) dopamine receptor (Homo sapiens), P21728; HEK293 T-REx D1 cells, calcium flux, agonist mode; activation, % at 2 µM; 360,000 compounds, 1% hits
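Agonism was scored from calcium flux recorded over 180 s (1 read/s) after pintool compound addition, following a 10-cycle baseline. Cells were inducible force-coupled HEK293 TREx D1, plated overnight at 30 C and loaded with no-wash calcium dye.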
D1 PAM: Potentiators of Human D1 Dopamine Receptor: qHTS | D(1A) dopamine receptor (Homo sapiens), P21728 | HEK293 TREx D1 cells, calcium flux, dopamine EC20 potentiation | potentiation, % at 10 µM | 360,000 compounds, 0.036% hits | AID 504651, 2011; in the data active means potentiation above about 30%
Hits are given with their value. Most compounds without a hit are left out; they make up all but 4.6% or so of the library. Unless noted, no stated cut-off is given here; in the data, active means activation above about 30%; inactive means the rest.

CCN(CC)C(=O)c1nn(-c2ccc(OC)cc2)c(=O)c2c(N)scc12 was read as TRHR PAM inactive, D1 antag inactive, TRHR ag inactive, D1 ag inactive and D1 PAM inactive.
`Cc1ccc(CC(=O)Nc2nccs2)cc1C` gave TRHR PAM 32, D1 antag inactive, TRHR ag inactive, D1 ag inactive and D1 PAM inactive.
`O=C(Nc1ccc2nc(SCC(=O)N3CCOCC3)sc2c1)c1ccc(Cl)cc1` gave TRHR PAM inactive, D1 antag -38, TRHR ag inactive, D1 ag inactive and D1 PAM inactive.
Screening Cc1nc(C(=O)Nc2ccccc2)sc1C1(C)CC(c2cccc([N+](=O)[O-])c2)=NO1 (stereo unspecified) returned TRHR PAM inactive, D1 antag -33.5, TRHR ag inactive, D1 ag inactive and D1 PAM inactive.
COc1ccc(C(=O)/C=C/c2cc(OC)c(O)c(OC)c2)c(F)c1 was read as TRHR PAM inactive, D1 antag inactive, TRHR ag inactive, D1 ag 52 and D1 PAM inactive.
Cc1ccc(-c2cn3c(n2)sc2cc(C(=O)NC4CCCCC4)ccc23)cc1 was read as TRHR PAM inactive, D1 antag inactive, TRHR ag inactive, D1 ag inactive and D1 PAM inactive.
Screening CCOC(=O)c1cccc(NC(=O)COc2ccc3c(C)cc(=O)oc3c2)c1 returned TRHR PAM inactive, D1 antag inactive, TRHR ag inactive, D1 ag inactive and D1 PAM inactive.
Screening Cc1ccc(/C=C/C(=O)c2ccccc2O)cc1 returned TRHR PAM inactive, D1 antag inactive, TRHR ag inactive, D1 ag inactive and D1 PAM inactive.
O=[N+]([O-])c1cccc(-c2nc(-c3cccs3)c(-c3cccs3)[nH]2)c1 was read as TRHR PAM inactive, D1 antag -35.6, TRHR ag inactive, D1 ag inactive and D1 PAM inactive.
Fc1cccc(CSc2nc(NCCc3ccccc3)c3ccccc3n2)c1 was read as TRHR PAM inactive, D1 antag -46, TRHR ag inactive, D1 ag inactive and D1 PAM inactive.
For CC(C)CCCN1CCN=C1N(C)C the results were TRHR PAM inactive, D1 antag inactive, TRHR ag inactive, D1 ag inactive and D1 PAM inactive.
For CN(CCC1CCOCC1)C(=O)CC1C(=O)NCCN1Cc1c(F)cccc1Cl (stereo unspecified) the results were TRHR PAM inactive, D1 antag -52, TRHR ag inactive, D1 ag inactive and D1 PAM inactive.
`COc1ccccc1NC(=O)CNC(=O)Cn1c(C)cc2ccccc2c1=O` gave TRHR PAM inactive, D1 antag -65.4, TRHR ag inactive, D1 ag inactive and D1 PAM inactive.
For CCOC(=O)c1c(-c2ccc(C)cc2)csc1NC(=O)/C(C#N)=C/c1ccc(O)c(OC)c1 the results were TRHR PAM inactive, D1 antag inactive, TRHR ag inactive, D1 ag 111 and D1 PAM inactive.
Screening Cc1ccnc(NC(=O)c2c(C)oc3ncn(CC(C)C)c(=O)c23)c1 returned TRHR PAM inactive, D1 antag inactive, TRHR ag inactive, D1 ag inactive and D1 PAM inactive.
CCOC(=O)C1=C(c2ccccc2)N=c2s/c(=C\c3cccc(O)c3)c(=O)n2C1c1cccs1 (stereo unspecified) was read as TRHR PAM inactive, D1 antag inactive, TRHR ag inactive, D1 ag inactive and D1 PAM inactive.
Screening CC(C)CN(CC(C)C)S(=O)(=O)c1ccc(C(=O)Nc2sc3c(c2C(N)=O)CCN(C(C)C)C3)cc1 returned TRHR PAM inactive, D1 antag inactive, TRHR ag inactive, D1 ag 54 and D1 PAM inactive.
COCCn1c(C)cc(C(=O)CSc2nc3ccccc3c(=O)n2Cc2ccco2)c1C was read as TRHR PAM inactive, D1 antag inactive, TRHR ag inactive, D1 ag inactive and D1 PAM inactive.

High-throughput results: PubChem BioAssay, National Center for Advancing Translational Sciences (NCATS)
